Inconclusive results are not listed. Active and inactive are the calls of the source. The call rests on the fitted dose curve; in most records, active means well fitted curve in the direction sought with a large enough effect in the repeat runs; inconclusive means weak or mixed curves; inactive means no such curve, though single readings can be large; an effect the other way counts as inactive or inconclusive. Non-standard residues stand in square brackets, D forms with d. Residues, ends and D or L forms follow the SMILES beside them. *: point of attachment. Sta = CC(C)C[C@H](N)[C@@H](O)CC(=O)O; Isovaleryl = CC(C)CC(=O)*
Assays:
[1] = target: Nuclear receptor subfamily 1 group I member 2 (Homo sapiens) (UniProt O75469); experiment: CYP3A4 induction through human pregnane X receptor (PXR) by small molecules, qHTS assay (AID 1346984); further: nearly all actives have a fitted effect of over 40% in size
In short: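 Steps: seed DPX-2 cells, 5 hr at 37C; pin-transfer compounds; 24 hr at 37C; add Luciferin-IPA (3uM final), 3 hr at 37C; add One-Glo, 30 min RT; read luminescence.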

[2] = target: Nuclear receptor subfamily 1 group I member 2 (Homo sapiens) (UniProt O75469); experiment: Human pregnane X receptor (PXR) activation by small molecules, qHTS assay (AID 1346985); further: nearly all actives have a fitted effect of over 40% in size
In short: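 DPX-2 cells (HepG2 co-transfected with a PXR response element and a CYP3A4-promoter luciferase construct) were seeded at 2,000 per well, rested 5 hr at 37C, then exposed to DMSO-dissolved compounds for 24 hr. Activation was read as luciferase luminescence.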

[3] = target: Cytochrome P450 2D6 (Homo sapiens) (UniProt P10635); experiment: Cytochrome P450 Family 2 Subfamily D Member 6 (CYP2D6) small molecule antagonists: luciferase reporter qHTS assay (AID 1671196); further: series mostly up to about 120 µM; nearly all actives have a fitted effect of over 50% in size
In short: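 P450-Glo format: CYP2D6 converts a proluciferin substrate to luciferin in an NADPH-driven reaction lasting 1 h at room temperature. Light output, proportional to CYP2D6 activity, reflects interference by test chemicals.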

[4] = target: Cytochrome P450 2C9 (Homo sapiens) (UniProt P11712); experiment: Cytochrome P450 Family 2 Subfamily C Member 9 (CYP2C9) small molecule antagonists: luciferase reporter qHTS assay (AID 1671198); further: nearly all actives have a fitted effect of over 50% in size; further: potency means the concentration at half of the fitted maximal effect; on activity change, negative = inhibition: series mostly up to about 120 µM
In short: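 Enzyme-substrate mix preincubated with compound 10 min at room temperature; reaction started with NADPH regeneration solution, 1 h 37C. Luminescent luciferin product read after 20 min detection reagent.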

[5] = target: Voltage-gated inwardly rectifying potassium channel KCNH2 (Homo sapiens) (UniProt Q12809); experiment: Human Ether-a-go-go-Related Gene (hERG) channel small molecule antagonists: fluorescence cell-based qHTS assay (AID 1671200);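 further: hERG-expressing U2OS cells given a thallium stimulus after FluxOR II dye loading; series mostly up to about 77 µM; nearly all actives have a fitted effect of over 50% in size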
In short: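 Quantitative HTS in hERG-U2OS cells: thallium entry through the channel reports activity, read as continuous 480/540 nm fluorescence over 2 min after stimulus addition.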

[6] = target: Cytochrome P450 1A2 (Homo sapiens) (UniProt P05177); experiment: Cytochrome P450 Family 1 Subfamily A Member 2 (CYP1A2) small molecule antagonists: luciferase reporter qHTS assay (AID 1671199); further: nearly all actives have a fitted effect of over 50% in size; further: potency means the concentration at half of the fitted maximal effect; on activity change, negative = inhibition: series mostly up to about 120 µM
In short: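 Inhibition of CYP1A2 conversion of proluciferin to luciferin, detected by luminescence. Reaction run 1 h at room temperature with NADPH regeneration after brief compound preincubation.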

[7] = target: Cytochrome P450 3A4 (Homo sapiens) (UniProt P08684); experiment: Cytochrome P450 Family 3 Subfamily A Member 4 (CYP3A4) small molecule antagonists: luciferase reporter qHTS assay (AID 1671201)
In short: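 Inhibition of CYP3A4 is measured as loss of light: the enzyme converts a proluciferin substrate to luciferin, detected luminescently. Reaction ran 1 h at room temperature with NADPH regeneration after a 10 min compound preincubation.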

[8] = target: Cytochrome P450 2C19 (Homo sapiens) (UniProt P33261); experiment: Cytochrome P450 Family 2 Subfamily C Member 19 (CYP2C19) small molecule antagonists: luciferase reporter qHTS assay (AID 1671197); further: nearly all actives have a fitted effect of over 65% in size; further: potency means the concentration at half of the fitted maximal effect; on activity change, negative = inhibition: series mostly up to about 120 µM
In short: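 First, compounds are pinned into enzyme-substrate mix and held 10 min at room temperature. Second, NADPH regeneration solution is added and plates incubate 1 h at 37C. Third, detection reagent is added and luminescence read after 20 min.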
On the % scale 0 is the no-effect control and ±100 the full control effect.

Sequence of Cytochrome P450 2C19 (Homo sapiens) (P33261 whole entry, looked up): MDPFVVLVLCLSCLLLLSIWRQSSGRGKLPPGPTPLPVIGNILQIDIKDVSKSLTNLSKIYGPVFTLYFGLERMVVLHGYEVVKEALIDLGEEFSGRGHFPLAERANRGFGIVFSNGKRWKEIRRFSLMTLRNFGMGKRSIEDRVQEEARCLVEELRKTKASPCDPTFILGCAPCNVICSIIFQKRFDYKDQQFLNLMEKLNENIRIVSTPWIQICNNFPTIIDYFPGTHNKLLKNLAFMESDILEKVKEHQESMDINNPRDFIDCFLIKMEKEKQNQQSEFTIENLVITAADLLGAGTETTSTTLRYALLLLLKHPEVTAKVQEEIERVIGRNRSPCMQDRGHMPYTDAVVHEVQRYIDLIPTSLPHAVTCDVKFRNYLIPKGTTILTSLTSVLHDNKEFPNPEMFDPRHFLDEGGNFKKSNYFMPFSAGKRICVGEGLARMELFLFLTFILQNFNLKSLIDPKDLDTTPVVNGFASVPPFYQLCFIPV
Sequence of Cytochrome P450 2D6 (Homo sapiens) (P10635 whole entry, looked up): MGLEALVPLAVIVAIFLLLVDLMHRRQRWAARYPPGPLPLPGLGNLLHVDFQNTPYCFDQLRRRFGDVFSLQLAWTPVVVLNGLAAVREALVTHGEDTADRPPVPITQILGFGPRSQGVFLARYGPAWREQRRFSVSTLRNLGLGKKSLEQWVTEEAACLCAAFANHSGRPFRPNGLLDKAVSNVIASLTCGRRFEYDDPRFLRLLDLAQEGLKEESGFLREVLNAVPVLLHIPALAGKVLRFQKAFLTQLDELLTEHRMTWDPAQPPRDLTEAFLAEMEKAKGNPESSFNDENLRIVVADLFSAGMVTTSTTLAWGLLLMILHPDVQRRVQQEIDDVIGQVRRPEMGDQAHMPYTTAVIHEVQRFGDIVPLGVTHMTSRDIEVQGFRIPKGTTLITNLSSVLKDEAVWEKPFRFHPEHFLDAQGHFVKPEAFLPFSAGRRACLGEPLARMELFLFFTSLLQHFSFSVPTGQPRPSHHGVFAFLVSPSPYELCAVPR
Sequence of Cytochrome P450 2C9 (Homo sapiens) (P11712 whole entry, looked up): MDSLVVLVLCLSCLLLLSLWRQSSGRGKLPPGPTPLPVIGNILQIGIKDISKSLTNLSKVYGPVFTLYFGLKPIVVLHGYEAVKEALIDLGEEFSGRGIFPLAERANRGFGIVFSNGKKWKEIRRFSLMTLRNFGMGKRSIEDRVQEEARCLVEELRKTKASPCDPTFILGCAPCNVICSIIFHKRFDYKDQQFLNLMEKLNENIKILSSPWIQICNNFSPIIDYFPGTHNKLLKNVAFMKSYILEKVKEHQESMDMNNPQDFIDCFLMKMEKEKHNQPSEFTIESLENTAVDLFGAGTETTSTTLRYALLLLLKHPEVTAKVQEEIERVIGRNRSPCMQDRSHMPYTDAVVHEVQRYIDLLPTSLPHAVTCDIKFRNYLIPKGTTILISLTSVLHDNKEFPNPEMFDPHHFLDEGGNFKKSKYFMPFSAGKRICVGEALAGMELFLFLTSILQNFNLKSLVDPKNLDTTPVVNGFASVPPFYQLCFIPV
Sequence of Cytochrome P450 3A4 (Homo sapiens) (P08684 whole entry, looked up): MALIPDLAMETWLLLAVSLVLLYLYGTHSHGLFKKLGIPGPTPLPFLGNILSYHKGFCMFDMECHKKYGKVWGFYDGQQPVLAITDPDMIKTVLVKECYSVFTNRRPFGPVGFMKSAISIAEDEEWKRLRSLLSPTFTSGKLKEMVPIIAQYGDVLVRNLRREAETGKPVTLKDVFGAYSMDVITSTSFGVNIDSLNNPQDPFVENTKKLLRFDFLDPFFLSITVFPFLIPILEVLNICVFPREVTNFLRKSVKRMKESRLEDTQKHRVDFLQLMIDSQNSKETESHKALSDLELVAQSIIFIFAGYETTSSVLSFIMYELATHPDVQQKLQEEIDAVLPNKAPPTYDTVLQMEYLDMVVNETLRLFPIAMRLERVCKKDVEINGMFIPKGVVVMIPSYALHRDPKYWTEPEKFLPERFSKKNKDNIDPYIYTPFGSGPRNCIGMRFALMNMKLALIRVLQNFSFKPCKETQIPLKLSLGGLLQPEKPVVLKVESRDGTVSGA
Sequence of Voltage-gated inwardly rectifying potassium channel KCNH2 (Homo sapiens) (Q12809 whole entry, looked up): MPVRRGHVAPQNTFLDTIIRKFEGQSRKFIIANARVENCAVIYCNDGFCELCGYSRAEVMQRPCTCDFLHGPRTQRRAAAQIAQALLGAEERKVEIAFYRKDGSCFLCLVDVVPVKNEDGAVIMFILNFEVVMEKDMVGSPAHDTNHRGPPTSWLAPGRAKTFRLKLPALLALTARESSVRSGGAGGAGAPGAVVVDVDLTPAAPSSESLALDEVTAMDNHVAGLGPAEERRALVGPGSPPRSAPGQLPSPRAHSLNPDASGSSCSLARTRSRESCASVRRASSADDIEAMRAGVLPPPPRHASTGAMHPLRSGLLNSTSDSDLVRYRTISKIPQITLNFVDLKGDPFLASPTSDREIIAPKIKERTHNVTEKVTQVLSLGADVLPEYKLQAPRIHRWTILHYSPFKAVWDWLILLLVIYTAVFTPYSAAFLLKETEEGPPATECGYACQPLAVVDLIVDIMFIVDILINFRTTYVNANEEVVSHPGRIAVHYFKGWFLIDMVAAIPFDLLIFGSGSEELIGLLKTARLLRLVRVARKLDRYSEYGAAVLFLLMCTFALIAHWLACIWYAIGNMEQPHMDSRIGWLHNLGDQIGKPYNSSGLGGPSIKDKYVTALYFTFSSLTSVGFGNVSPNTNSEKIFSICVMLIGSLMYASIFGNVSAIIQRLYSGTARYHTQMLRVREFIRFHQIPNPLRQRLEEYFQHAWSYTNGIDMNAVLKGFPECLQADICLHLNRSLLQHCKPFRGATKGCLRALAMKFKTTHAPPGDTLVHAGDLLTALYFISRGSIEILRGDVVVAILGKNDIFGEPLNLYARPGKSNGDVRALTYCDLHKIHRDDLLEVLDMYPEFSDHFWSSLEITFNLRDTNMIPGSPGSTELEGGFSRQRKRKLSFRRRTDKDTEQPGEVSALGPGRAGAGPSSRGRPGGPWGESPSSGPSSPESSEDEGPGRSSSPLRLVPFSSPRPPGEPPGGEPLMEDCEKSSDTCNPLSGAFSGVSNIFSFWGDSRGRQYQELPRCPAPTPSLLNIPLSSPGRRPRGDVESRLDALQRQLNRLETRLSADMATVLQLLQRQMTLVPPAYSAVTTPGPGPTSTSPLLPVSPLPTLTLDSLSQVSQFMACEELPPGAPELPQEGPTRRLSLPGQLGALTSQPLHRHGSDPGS
Sequence of Cytochrome P450 1A2 (Homo sapiens) (P05177 whole entry, looked up): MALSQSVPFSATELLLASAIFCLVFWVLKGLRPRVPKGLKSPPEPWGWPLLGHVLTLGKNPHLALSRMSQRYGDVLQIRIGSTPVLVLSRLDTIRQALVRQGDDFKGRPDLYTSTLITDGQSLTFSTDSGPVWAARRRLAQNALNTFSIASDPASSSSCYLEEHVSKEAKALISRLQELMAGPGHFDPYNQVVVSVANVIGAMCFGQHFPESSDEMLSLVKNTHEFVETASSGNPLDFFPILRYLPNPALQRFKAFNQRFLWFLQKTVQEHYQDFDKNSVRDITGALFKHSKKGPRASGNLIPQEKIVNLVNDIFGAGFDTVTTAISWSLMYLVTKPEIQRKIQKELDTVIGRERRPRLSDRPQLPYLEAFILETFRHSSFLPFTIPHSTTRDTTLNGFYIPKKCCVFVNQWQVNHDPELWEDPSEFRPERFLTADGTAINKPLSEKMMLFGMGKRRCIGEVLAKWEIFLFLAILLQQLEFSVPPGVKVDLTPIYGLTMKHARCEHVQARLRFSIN

CC(C)CC(=O)N[C@H](C(=O)N[C@H](C(=O)N[C@@H](CC(C)C)[C@@H](O)CC(=O)N[C@@H](C)C(=O)N[C@@H](CC(C)C)[C@@H](O)CC(=O)O)C(C)C)C(C)C (Isovaleryl-VV[Sta]A[Sta]-OH)
inactive: outcome [1] | outcome [2] | Potency [3] | Potency [4] | Potency [5]

CC[C@@]1(c2ccccc2)NC(=O)N(C)C1=O
inactive: outcome [1] | outcome [2] | Potency [3] | Potency [4] | Potency [6] | Potency [7]

O=C(OOC(=O)c1ccccc1)c1ccccc1
inactive: outcome [1] | outcome [2] | Potency [3] | Potency [4] | Potency [6] | Potency [5] | Potency [7]

CCCCN=C(N)N=C(N)N
inactive: outcome [1] | outcome [2] | Potency [8] | Potency [4] | Potency [5] | Potency [7]

O=C(CCBr)N1CCN(C(=O)CCBr)CC1
inactive: outcome [1] | outcome [2] | Potency [8] | Potency [4] | Potency [5] | Potency [7]

CC(=O)Nc1ccc(OCCOCCOc2ccc(NC(C)=O)cc2)cc1
inactive: outcome [1] | outcome [2] | Potency [6] | Potency [5] | Potency [7]
active: Potency [8] 17.4 µM | Potency [4] 5.49 µM

CC(C)OC(=O)C(C(=O)OC(C)C)=C1SC=CS1
active: Potency [6] 13.8 µM
inactive: outcome [1] | outcome [2] | Potency [3] | Potency [7]

COc1cc(OC)cc(OC)c1
active: Potency [6] 17.4 µM
inactive: outcome [1] | outcome [2] | Potency [3] | Potency [8] | Potency [4] | Potency [5] | Potency [7]

C[C@@H]1CC[C@@]2(OC1)O[C@H]1C[C@H]3[C@@H]4CC[C@H]5C[C@@H](O)CC[C@]5(C)[C@H]4CC(=O)[C@]3(C)[C@H]1[C@@H]2C
inactive: outcome [1] | outcome [2] | activity change, negative = inhibition [8] 11.3% [at 10.5 µM] | activity change, negative = inhibition [4] 3.54% [at 10.5 µM] | activity change, negative = inhibition [6] 10.1% [at 10.5 µM] | activity change, negative = inhibition [5] 3.03% [at 6.97 µM] | activity change, negative = inhibition [7] 29.8% [at 10.5 µM]

O=S(=O)(O)c1cc(I)c(O)c2ncccc12
inactive: outcome [1] | outcome [2] | Potency [3] | Potency [8] | Potency [6] | Potency [7]

C[C@H]1COc2c(C3(N)CC3)c(F)cc3c(=O)c(C(=O)O)cn1c23
inactive: outcome [1] | outcome [2] | Potency [3] | Potency [8] | Potency [6] | Potency [5] | Potency [7]

CN(C)CCC[C@@]1(c2ccc(F)cc2)OCc2cc(C#N)ccc21
inactive: outcome [1] | outcome [2] | Potency [8] | Potency [4] | Potency [6] | Potency [7]

O=P(O)(O)C(O)(Cc1cccnc1)P(=O)(O)O
inactive: outcome [1] | outcome [2] | Potency [3] | Potency [4] | Potency [6] | Potency [5] | Potency [7]

C=CCN1CCc2nc(N)sc2CC1
inactive: outcome [1] | outcome [2] | Potency [4] | Potency [6] | Potency [5] | Potency [7]

N=C(N)N1CCc2ccccc2C1
inactive: outcome [1] | outcome [2] | activity change, negative = inhibition [3] -15.2% [at 10.5 µM] | activity change, negative = inhibition [8] 22.1% [at 10.5 µM] | activity change, negative = inhibition [4] 6.48% [at 10.5 µM] | activity change, negative = inhibition [6] 0.421% [at 10.5 µM] | activity change, negative = inhibition [5] -6.17% [at 6.97 µM]

CC(=O)OCC(=O)[C@@]1(O)CC[C@H]2[C@@H]3CCC4=CC(=O)C=C[C@]4(C)[C@H]3[C@@H](O)C[C@@]21C
inactive: outcome [1] | outcome [2] | Potency [3] | Potency [4] | Potency [6] | Potency [5]

CCCCC(CC)CCC(CC(C)C)OS(=O)(=O)O (configuration not stated)
inactive: outcome [1] | outcome [2] | Potency [3] | Potency [6] | Potency [5] | Potency [7]
active: Potency [4] 31.7 µM

NS(=O)(=O)c1cc2c(cc1C(F)(F)F)NCNS2(=O)=O
inactive: outcome [1] | outcome [2] | Potency [3] | Potency [4] | Potency [6] | Potency [5]

O=C(O)P(=O)(O)O
inactive: outcome [1] | outcome [2] | Potency [3] | Potency [8] | Potency [4] | Potency [6] | Potency [5]

Nc1ccc(C(=O)NCC(=O)O)cc1
inactive: outcome [1] | outcome [2] | Potency [4] | Potency [6] | Potency [5]

CCN1CCN(C(=O)N[C@@H](C(=O)N[C@@H]2C(=O)N3C(C(=O)O)=C(CSc4nnnn4C)CS[C@H]23)c2ccc(O)cc2)C(=O)C1=O
inactive: outcome [1] | outcome [2] | Potency [3] | Potency [8] | Potency [4] | Potency [6] | Potency [5] | Potency [7]

C[C@@H]1NC(=O)[C@@H](N)CNC(=O)[C@H](C2CCNC(N)=N2)NC(=O)/C(=C/NC(N)=O)NC(=O)[C@H](CNC(=O)C[C@@H](N)CCCN)NC1=O (some centres not stated)
inactive: outcome [1] | outcome [2] | activity change, negative = inhibition [3] -6.52% [at 0.435 µM] | activity change, negative = inhibition [4] 3.32% [at 0.435 µM] | activity change, negative = inhibition [6] 10.4% [at 0.435 µM] | activity change, negative = inhibition [5] 0.491% [at 0.29 µM] | activity change, negative = inhibition [7] 1.92% [at 0.435 µM]

Reference: PubChem BioAssay (Tox21)
